Measured values taken from PubChem BioAssay (NCI).
The panel holds about 79,000 compounds, 15% with a hit somewhere; the sample as a whole holds those more often. Activity calls are given as the source filed them. Cut-off read from the data, not from the text of the source: active = growth inhibition above about 70%; inactive = the rest.

How the values were obtained:
[1] = NCI Yeast Anticancer Drug Screen. Data for the rad52 strain (AID 147);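 note: 0% = growth of vehicle-treated control cultures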; conditions: S. cerevisiae rad52 mutant growth inhibition, hits give high values
In short: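 Vehicle-treated cultures served as the reference for growth inhibition of compound-exposed yeast bearing a DNA repair mutation.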

[2] = NCI Yeast Anticancer Drug Screen. Data for the wt1 strain (AID 149);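 note: 0% = growth of vehicle-treated wt1 cultures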; conditions: S. cerevisiae wt1 strain (SPY 50644) growth inhibition, hits give high values
In short: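 Compounds are added to wt1 yeast cultures. Growth is then measured. Inhibition is expressed relative to vehicle-treated controls.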

[3] = NCI Yeast Anticancer Drug Screen. Data for the rad50EPP+ strain (AID 151);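 note: 0% = growth of vehicle-treated control cultures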; conditions: S. cerevisiae rad50 mutant strain, hits give high values
In short: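 In this screen, rad50EPP+ yeast were exposed to compounds. Growth inhibition was scored against vehicle-treated controls.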

[4] = NCI Yeast Anticancer Drug Screen. Data for the mgt1 strain (AID 153); conditions: S. cerevisiae mgt1 mutant growth inhibition, hits give high values
In short: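 mgt1 strain exposed; growth vs vehicle control recorded as inhibition.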

[5] = NCI Yeast Anticancer Drug Screen. Data for the rad50 strain (AID 155);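 note: 0% = growth of vehicle-only cultures of the same strain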; conditions: S. cerevisiae rad50 strain growth inhibition, hits give high values
In short: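 Inhibition values express reduced yeast growth in compound-treated cultures relative to vehicle-treated controls.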

[6] = NCI Yeast Anticancer Drug Screen. Data for the mec2-1 strain (AID 157); conditions: S. cerevisiae mec2-1 strain, hits give high values
In short: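 Vehicle-treated cultures served as reference for growth inhibition of compound-exposed mec2-1 yeast.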

[7] = NCI Yeast Anticancer Drug Screen. Data for the rad14 strain (AID 159);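 note: 0% = growth of vehicle-treated control cultures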; conditions: S. cerevisiae rad14 strain growth inhibition, hits give high values
In short: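 A mutant yeast strain defective in DNA damage repair is treated with compound; inhibition of its growth is scored against untreated, vehicle-exposed cultures.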

[8] = NCI Yeast Anticancer Drug Screen. Data for the sgs1 mgt1 strain (AID 161);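 note: 0% = growth of cultures given vehicle only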; conditions: S. cerevisiae sgs1 mgt1 strain, hits give high values
In short: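 Test agents were incubated with a DNA-repair-mutant yeast strain. Growth was then read and compared against vehicle-treated controls.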

[9] = NCI Yeast Anticancer Drug Screen. Data for the CLN2oe strain (AID 163);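 note: 0% = growth of vehicle-only control cultures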; conditions: S. cerevisiae CLN2oe strain, hits give high values
In short: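 Inhibition relative to vehicle-treated yeast is reported. Cells: strain with genetic alteration in cell-cycle control, grown with compound.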

[10] = NCI Yeast Anticancer Drug Screen. Data for the cln2 rad14 strain (AID 165);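 note: 0% = growth equal to vehicle treated cultures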; conditions: S. cerevisiae cln2 rad14 strain, hits give high values
In short: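 Each compound was tested on cln2 rad14 yeast. Inhibition of growth was calculated against vehicle-exposed controls.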

[11] = NCI Yeast Anticancer Drug Screen. Data for the bub3 strain (AID 167); conditions: S. cerevisiae bub3 mutant strain, hits give high values
In short: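 Steps: expose the mutant yeast strain to compound; grow alongside vehicle-treated cultures; measure growth; express inhibition against the vehicle cultures.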

[12] = NCI Yeast Anticancer Drug Screen. Data for the wt2 strain (AID 169);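 note: 0% = growth of vehicle-treated yeast cultures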; conditions: S. cerevisiae wt2 strain growth inhibition, hits give high values
In short: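 Inhibition of yeast growth was determined after compound treatment, normalised to controls receiving only vehicle.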

[13] = NCI Yeast Anticancer Drug Screen. Data for the mlh1 strain (AID 171);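 note: 0% = growth of vehicle-treated control cultures of the same strain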; conditions: S. cerevisiae mlh1 strain growth inhibition, hits give high values
In short: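 Vehicle-normalised growth inhibition of a repair- or checkpoint-altered yeast strain following compound treatment.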

[14] = NCI Yeast Anticancer Drug Screen. Data for the sgs1 strain (AID 173);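 note: 0% = growth of vehicle-only control cultures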; conditions: S. cerevisiae sgs1 mutant, hits give high values
In short: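 Screen format: yeast with repair or checkpoint alterations, compound exposure, growth read relative to vehicle.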

[15] = NCI Yeast Anticancer Drug Screen. Data for the mlh1 rad18 strain (AID 175); conditions: S. cerevisiae mlh1 rad18 strain growth inhibition, hits give high values
In short: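 Vehicle-treated cultures served as the reference for growth inhibition in a yeast strain carrying DNA damage repair alterations exposed to each compound.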

[16] = NCI Yeast Anticancer Drug Screen. Data for the rad18 strain (AID 177); conditions: S. cerevisiae rad18 mutant growth inhibition, hits give high values
In short: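 Test articles were incubated with altered yeast defective in DNA damage repair. Results are given as inhibition of growth versus vehicle.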

[17] = at 5.0 µM (retest, dose inferred, filed as 0.5)
[18] = at 50.0 µM (retest, dose inferred, filed as 5.0)

Measured: growth inhibition

CC(NCCN(C)C)C1CCC2C3CCc4cc(O)ccc4C3CCC12C (stereo not drawn)
inactive: [1]; at 1.2 µM 6% | [1]; at 3.7 µM 16% | [1]; at 11.0 µM 57% | [2]; at 1.2 µM -4% | [2]; at 3.7 µM -1% | [2]; at 11.0 µM 7% | [2]; at 33.0 µM 43% | [3]; at 1.2 µM 26% | [3]; at 3.7 µM 41% | [3]; at 11.0 µM 66% | [4]; at 1.2 µM 0% | [4]; at 3.7 µM 1% | [4]; at 11.0 µM 13% | [5]; at 1.2 µM 14% | [5]; at 3.7 µM 19% | [5]; [17] -10% | [5]; at 11.0 µM 57% | [5]; [18] 55% | [6]; at 1.2 µM 2% | [6]; at 3.7 µM 5% | [6]; [17] 2% | [6]; at 11.0 µM 14% | [6]; at 33.0 µM 68% | [6]; [18] 49% | [6]; at 50.0 µM 61.2% | [7]; at 1.2 µM 3% | [7]; at 3.7 µM 4% | [7]; at 11.0 µM 13% | [7]; at 33.0 µM 65% | [8]; [17] 7% | [8]; [18] 47% | [9]; at 1.2 µM 1% | [9]; at 3.7 µM 1% | [9]; at 11.0 µM 11% | [9]; at 33.0 µM 61% | [10]; [17] 35% | [10]; [18] 29% | [10]; at 50.0 µM 41.7% | [11]; at 1.2 µM 6% | [11]; at 3.7 µM 11% | [11]; [17] -4% | [11]; at 11.0 µM 33% | [11]; [18] 44% | [11]; at 50.0 µM 63.1% | [12]; at 1.2 µM -1% | [12]; at 3.7 µM 0% | [12]; at 11.0 µM 15% | [13]; at 1.2 µM 4% | [13]; at 3.7 µM 4% | [13]; at 11.0 µM 26% | [14]; at 1.2 µM 3% | [14]; at 3.7 µM 9% | [14]; at 11.0 µM 42% | [15]; [17] 4% | [15]; [18] 59% | [16]; at 1.2 µM 22% | [16]; at 3.7 µM 20% | [16]; at 11.0 µM 52%
active: [1]; at 33.0 µM 93% | [1]; at 100.0 µM 95% | [2]; at 100.0 µM 97% | [3]; at 33.0 µM 90% | [3]; at 100.0 µM 96% | [4]; at 33.0 µM 75% | [4]; at 100.0 µM 97% | [5]; at 33.0 µM 92% | [5]; at 50.0 µM 81% | [5]; at 100.0 µM 93% | [6]; at 100.0 µM 97% | [7]; at 100.0 µM 98% | [8]; at 50.0 µM 91.2% | [9]; at 100.0 µM 95% | [11]; at 33.0 µM 76% | [11]; at 100.0 µM 94% | [12]; at 33.0 µM 84% | [12]; at 100.0 µM 97% | [13]; at 33.0 µM 78% | [13]; at 100.0 µM 97% | [14]; at 33.0 µM 87% | [14]; at 100.0 µM 96% | [15]; at 50.0 µM 82.4% | [16]; at 33.0 µM 91% | [16]; at 100.0 µM 95%
